The results in this text go back to PubChem BioAssay (Tox21).

The structures appear in SMILES notation. Where “and” joins values, the source holds several entries; their conditions need not be identical. Equal entries are not always repeated. Inconclusive results are not listed. A call without a number means that no potency is given here. Calls of active or inactive are those of the source. Calls come from the whole dose curve; as a rule, active = well fitted cell-killing curve with a large enough effect in the repeat runs; inconclusive = weak or mixed curves, or effect the other way; inactive = no such curve, though single readings can be large or run the other way.
Potency is the fitted concentration of half-maximal effect.

The experiment is described as follows: qHTS assay for identifying genotoxic compounds that show differential cytotoxicity against isogenic chicken DT40 cell lines with known DNA damage response pathways - wild type cell line (AID 743012). Note: nearly all actives have a fitted effect of over 60% in size. Conditions: DT40 wild type chicken cells viability, CellTiter-Glo, 40 h; series mostly up to 68.4 µM. The text has this:
U.S. Tox21 Program National Center for Advancing Translational Sciences [NCATS] NIH Chemical Genomics Center [NCGC] U.S. Environmental Protection Agency [EPA] National Institutes of Environmental Health Sciences [NIEHS] National Toxicology Program [NTP] U.S. Food and Drug Administration [FDA] Tox21 Assay Overview: DNA repair pathways play a critical role in cellular homeostasis by repairing DNA damage induced by endogenous processes and xenobiotics. Isogenic chicken DT40 cell lines deficient in different DNA repair pathways can be used to identify genotoxic compounds and aid in characterizing the nature of the DNA damage induced. Two DNA repair-deficient cell lines with disrupted genes, Rad54/Ku70 or Rev3, were used to screen the Tox21 10K compound library. Possible genotoxicity was based on the presence of a significant increase in cytotoxicity in one or more of the DNA repair-deficient cell lines compared to that observed in the parental DNA repair-proficient cell line. CellTiter Glo viability assay (Promega, Madison, WI) was used to measure cell viability in these cells after compound treatment. This assay includes the data from the wild type cell line.
Tox21 Assay Protocol Summary: 300 DT40 wild type cells in 5 uL/well were dispensed into white, solid-bottom 1536-well plates using a Multidrop Combi (ThermoFisher Scientific, Waltham, MA) dispenser. After the assay plates were incubated at 37 C/5% CO2 for approximately 0.5 hour, 23 nL of compounds dissolved in DMSO, positive controls or DMSO only was transferred into the assay plate by a pintool work station (Kalypsys, San Diego, CA). The assay plates were incubated at 37 C/5% CO2 for 40 hours. After 5 uL per well of CellTiter-Glo reagent was added into each well of the assay plates, the plates were incubated for 30 min at room temperature and the luminescence intensity of the plates was measured using a ViewLux (PerkinElmer, Shelton, CT) plate reader.
On the technique in general: Quantitative high-throughput screening tests each substance at several concentrations.
As to `O=C[C@H](O)[C@@H](O)[C@H](O)[C@H](O)CO`, the Potency entry was “inactive”. Next, `N#Cc1ccc(C2CCCc3cncn32)cc1` (stereo not given): “inactive”. Next, `CCn1ccnc1CC1COc2ccccc2O1` (stereo not given): “inactive”; `CCN(CC)CCOCCOC(=O)C1(c2ccccc2)CCCC1`: 5.96 µM (active). Next, `Cc1ccc(=O)n(-c2ccccc2)c1`: “inactive”; `CN(C)CCCN1c2ccccc2CCc2ccc(Cl)cc21`: 7.5 µM (active) and 6.11 µM (active); `O=C(O)CCCl`: “inactive”. Consider `C=CCOCC(CC)(CO)COCC=C`, for which the Potency result is “inactive”. Next, `CC(=O)N(CC(O)CO)c1c(I)c(C(=O)NCCO)c(I)c(C(=O)NCC(O)CO)c1I` (stereo not given): “inactive”. Regarding `CC(C)c1cc2c(cc1S(=O)(=O)O)[C@@]1(C)CCC[C@@](C)(C(=O)O)[C@@H]1CC2`, the Potency entry was “inactive”. Next, `CCCCCCCCS(=O)(=O)Cl`: “inactive”; `CCCCC(CC)COC(=O)c1ccccc1O` (stereo not given): “inactive”. Turning to `CC(=O)OCC(=O)[C@@]1(O)CC[C@H]2[C@@H]3CCC4=CC(=O)CC[C@]4(C)[C@H]3C(=O)C[C@@]21C`, the Potency entry is “inactive”. As to `CC(=O)CC(C)C`, the Potency entry was “inactive”. Take `NC(=O)c1ccc(N)cc1`: the Potency entry was “inactive”. For the compound `O=C(O)Cc1ccc(CCNS(=O)(=O)c2ccc(Cl)cc2)cc1`, the Potency result was “inactive”.

For `CN(C(=O)c1c(O)c2ccccc2n(C)c1=O)c1ccccc1`, the Potency entry was “inactive”. `Nc1cc(=O)[nH]c(N)n1`: the Potency entry is “inactive”. On to `CCC=O`, for which the Potency entry is “inactive”. Turning to `NC(=O)c1ccc([N+](=O)[O-])cc1`, the Potency result was “inactive”. Next, `O=C(O)CN(CCOCCOCCN(CC(=O)O)CC(=O)O)CC(=O)O`: “inactive”.

Take `COC(=O)CC(C)=O`: the Potency result was “inactive”.

On to `O=C1CC2CC1C1CCCC21` (stereo not given), for which the Potency entry is “inactive”. Next, `COc1cc(C(=O)N2CCCCCCC2)cc(OC)c1OC`: 21.1 µM (active); `Nc1c2c(nc3ccccc13)CCCC2O` (stereo not given): “inactive”; `CS(=O)(=O)O`: “inactive”.

For the compound `C=C[Si](OC(=C)C)(OC(=C)C)OC(=C)C`, the Potency result is “inactive”. Next, `CC(=O)c1ccccc1O`: “inactive”; `C1OCOCO1`: “inactive”; `CC(=O)CC(C)(C)C1CCCCC1`: “inactive”. Next, `O=C1NC(=O)[C@@]2(CCOc3ccc(F)cc32)N1`: “inactive”; `CO[Si](CCCOCC1CO1)(OC)OC` (stereo not given): “inactive”; `CCOC(=O)c1ccc(C)cc1`: “inactive”. For the compound `OCCCC1CCCCC1`, the Potency entry is “inactive”. Next, `O=C1OC(=O)C2CCCCC12` (stereo not given): “inactive”. As to `CC(C)CCCC(C)N` (stereo not given), the Potency entry was “inactive”. Next, `NC(=O)c1cn(Cc2c(F)cccc2F)nn1`: “inactive”; `C=CCCCCCCCCC=O`: “inactive”. Regarding `NS(=O)(=O)c1cc(C(=O)O)cc(N2CCCC2)c1Oc1ccccc1`, the Potency result was “inactive”. Regarding `CCCc1cc(C(N)=S)ccn1`, the Potency entry was “inactive”.
